Only some compounds are listed: those with a hit (about 8.1% of all), similar ones and a draw of the others.
MCF10A rereplic: A quantitative high throughput screen for small molecules that induce DNA re-replication in MCF 10a normal breast cells; 2.9% of 350,000 active; Potency, µM (top dose mostly 46.1 µM), inactives show top-dose activity, positive = re-replication, usual class: activators; AID 624296, 2012; MCF 10A DNA re-replication, Hoechst nuclear intensity, 48 h; further: % of control where 0% means no effect; nearly all actives have a fitted effect of over 50% in size
KB-3-1 cytotox: qHTS assay for MDR1-selective chemotherapeutics: Primary screen using the parental adenocarcinoma cell KB-3-1 | KB-3-1 viability, CellTiter-Glo ATP luminescence, 72 h | Potency, µM (doses to about 46.1 µM), hits mostly cytotoxic | 1.4% of 400,000 active; further: on the % scale 0 is the no-effect control and ±100 the full control effect; nearly all actives have a fitted effect of over 60% in size
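Cytotoxicity in the drug-sensitive parental line KB-3-1 was scored as loss of CellTiter-Glo luminescence following 72 h incubation with compound. Values come from curve fitting of normalized concentration-response data.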
ELG1 repair inh: qHTS screen for small molecules that inhibit ELG1-dependent DNA repair in human embryonic kidney (HEK293T) cells expressing luciferase-tagged ELG1 | Potency, µM (series often up to 46.1 µM), without a hit: at the top dose activity change, negative = inhibition, hits mostly inhibitors | HEK293T ELG1-luciferase reporter, luminescence, 16 h; DNA damage induced by 5-fluorouridine | AID 504467, 2011 | 2.3% of 330,000 active; further: on the % scale 0 is the no-effect control and ±100 the full control effect; nearly all actives have a fitted effect of over 55% in size
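DMSO vehicle served as the neutral condition. Each well held 2,000 cells given 5-fluorouridine plus compound; after 16 hr at 37 °C/5% CO2, ONE-Glo was added and luciferase measured 30 min later.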
KB-V1 MDR tox: qHTS assay for MDR1-selective chemotherapeutics: Primary screen using the drug-selected MDR subline cells KB-V1 | Potency, µM (titrated, usually from 46.1 µM), usual class: cytotoxic | 3.4% of 400,000 active | KB-V1 MDR cells viability, CellTiter-Glo, 72 h | AID 1347076, 2019; further: on the % scale 0 is the no-effect control and ±100 the full control effect; nearly all actives have a fitted effect of over 60% in size
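qHTS viability screen in drug-selected KB-V1 MDR cells: 72 h compound treatment at 37 degrees C, ATP luminescence end point.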
SW480 rerep: A quantitative high throughput screen for small molecules that induce DNA re-replication in SW480 colon adenocarcinoma cells | SW480 DNA re-replication, Hoechst DNA content imaging, 48 h | Potency, µM (series often up to 46.1 µM), without a hit: at the top dose re-replication activation, hits mostly activators | 1.8% of 340,000 active; further: % of control where 0% means no effect; nearly all actives have a fitted effect of over 55% in size
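250 cells/well; 23 nL cpd via pin tool; 48 hr, 37 C, 5% CO2; Hoechst 40 min; imager read of total nuclear intensity, ex 405/em 500-530 nm.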
Numbers without * were called inactive; i = inactive; ? = inconclusive; / = no result given; [ ] = dose if it differs, or a comment. The call rests on the fitted dose curve; in most records, active means well fitted curve in the direction sought with a large enough effect; inconclusive means small, poorly fitted or top-dose-only effect, or another doubt; inactive means no such curve, though single readings can be large; an effect the other way counts as inactive or inconclusive. Potency means the concentration at half of the fitted maximal effect.

SMILES	MCF10A rereplic	KB-3-1 cytotox	ELG1 repair inh	KB-V1 MDR tox	SW480 rerep
Cc1ccc2nccc(/C=C/c3ccc(N(C)C)cc3)c2c1	/	?	/	18µM*	/
CC(C)[C@@H]1Cc2[nH]c(=S)[nH]c(=O)c2[C@H](C)O1	/	8.2µM*	/	5.8µM*	/
COc1ccc(C(C(=O)NCc2ccccc2)N(Cc2ccco2)C(=O)c2snc(C(N)=O)c2N)cc1OC (stereo not given)	-5%	i	15µM*	?	-2%
CCOC(=O)c1cc(NC(=O)Cc2ccc(S(=O)(=O)N3CCOCC3)s2)cc(C(=O)OCC)c1	3%	i	6.5µM*	?	3%
CC(=O)Nc1ccc(C(=O)OCC(=O)NC(=O)NCc2ccccc2)cc1	/	i	/	i	/
C=CCC1(CC=C)CCCN1C(=O)c1cc(COc2cccc(C(F)(F)F)c2)on1	5%	?	4%	?	5%
O=c1c2ccccc2nc(-c2ccccc2)n1Cc1ccc(Cl)cc1	18µM*	i	1%	i	10%
CCOc1ccc(NC(=O)CSc2cn(CCNC(=O)c3ccccc3F)c3ccccc23)cc1	/	i	/	i	/
Cc1ccc(S(=O)(=O)/N=C(/Sc2ccccc2C(=O)O)c2ccccc2)cc1	5%	?	0%	i	3%
COc1ccc(N=Cc2sc3ccccc3c2Cl)cc1	-13%	i	?	i	?
COCCNC(=O)c1c(N)n(-c2ccccc2)c2nc3ccccc3nc12	?	i	?	i	21µM*
Clc1ccccc1CN1CCN(/N=C/c2ccncc2)CC1	?	i	2%	?	5%
O=c1[nH]nc(Br)c(=O)n1C(c1ccccc1)c1ccccc1	0%	?	/	23µM*	2%
Cc1ccc(C=C(C#N)C(=O)c2ccccc2)cc1	/	i	/	i	/
O=c1c(-c2cccnc2)nc2ccccc2n1C(CCc1ccccc1)c1nc2ccccc2[nH]1 (stereo not given)	/	i	/	?	/
COC(CNC(=O)c1cn(C)c2ccc(S(=O)(=O)N(C)C3CCCCC3)cc2c1=O)OC	?	i	5.2µM*	i	-30%
NC(=O)c1nsc(C(=O)N(c2ccccc2F)C(C(=O)NCc2ccc(F)cc2)c2ccc(O)cc2)c1N (stereo not given)	23µM*	?	?	i	?
COc1ccccc1N1Cc2ccccc2C1	13%	i	12%	i	0%
Cc1cc(-c2ccc(S(=O)(=O)N(C)c3ccc(C)c(C)c3)s2)on1	10µM*	13µM*	-12%	7.3µM*	?
COc1cccc(NC(=O)/C=C/c2ccco2)c1	17%	i	?	?	-7%
COc1cc(/C=C(\C#N)C(=O)Nc2cccc(C(=O)O)c2)ccc1OCc1ccc(C)cc1	-1%	i	?	i	0%
CC(=O)c1ccc(N2CCN(C(=O)CCCc3nc4ccccc4s3)CC2)cc1	18µM*	i	?	i	-4%
Cc1cc(C(=O)CN2C(=O)NC(C)(c3cc(F)ccc3F)C2=O)c(C)n1C1CC1 (stereo not given)	-11%	i	-13%	i	?
N#Cc1c2c(c(Nc3ccccc3)n3c1nc1ccccc13)CCC2	16µM*	?	-4%	i	3%[9.22 µM]
CC(O)CN=c1cc(-c2ccccc2)oc2ccc(Cl)cc12 (stereo not given)	?	21µM*	?	?	25%
SMILES	MCF10A rereplic	KB-3-1 cytotox	ELG1 repair inh	KB-V1 MDR tox	SW480 rerep
Cc1cc(OCC(=O)NCC(C)C)cc(C)c1Br	?	i	3%	i	2%
O=S(=O)(c1ccccc1)N1CCN(CCc2ccccc2)CC1	6%	i	?	i	-45%
O=C(NCc1ccc2c(c1)OCO2)c1ccc(COc2cc(Cl)ccc2Cl)o1	19%	i	-15%	?	10%
O=C(Nc1cccc(S(=O)(=O)N2CCCCCC2)c1)c1cc(=O)c2ccccc2o1	?	i	12µM*	?	-6%
CCC(=O)Nc1ccc(C(=O)Nc2c[nH]c(=O)[nH]c2=O)cc1	3%	i	0%	i	1%
Clc1nc2ccccc2cc1/C=N/Nc1nc2ccccc2[nH]1	-13%	i	?	i	2%
CC1CCN(C(=O)CSc2nnc(-c3cccnc3)n2C2CCCCC2)CC1	0%	i	-13%	i	-1%
CCc1nc2ccc(C(=O)NC(C)(C)C)cn2c1N(CC)Cc1cccc(Br)c1	/	?	/	21µM*	/
COc1ccccc1N=Nc1nc(-c2ccccc2)c(-c2ccccc2)[nH]1	13%	?	23µM*	i	1%
COc1ccc(N2CCN(S(=O)(=O)c3cc(-c4cc(C)no4)ccc3C(C)C)CC2)cc1	13%	i	7.3µM*	?	-2%
CN(C)CCNc1ccc(-c2nn(C)c(=O)c3ccccc23)cc1[N+](=O)[O-]	-1%	?	?	23µM*	-4%
CCOc1ccc(Nc2nc3ccccc3c(=O)s2)cc1	1%	i	12%	i	-1%
CCC1(O)CC2CN(CCc3c([nH]c4ccccc34)C(C(=O)OC)(c3cc4c(cc3OC)N(C=O)C3C(O)(C(=O)OC)C(OC(C)=O)C5(CC)C=CCN6CCC43C65)C2)C1 (stereo not given)	?	0.046µM*	/	16µM*	0.16µM*
COc1ccccc1-c1csc(-n2ncc(C#N)c2N)n1	/	/	5%	/	/
O=c1c2c(nc3c(-c4cccc5ccccc45)c[nH]n13)CCC2	11µM*	i	0%	i	-6%
Cc1ccc(CN2C(=O)CCC2(C)c2nnnn2-c2ccc3c(c2)OCCO3)cc1 (stereo not given)	/	i	/	i	/
Cc1ccc(NC(=O)COc2cccc(/C=C3\SC(=S)N(CCC(=O)O)C3=O)c2)cc1Cl	0%	i	?	i	-5%
Cn1cccc1C(=O)NC(=O)COC(=O)c1ccc(S(C)(=O)=O)c([N+](=O)[O-])c1	5.8µM*	?	?	?	16µM*

Assay outcomes from PubChem.
